Among all 2,300 compounds or so, about 1,400 (61%) were called active. About 29% were inconclusive and are not listed. Calls follow the shape of the dose curve; as a rule, active = well fitted inhibition curve with a large enough effect; inconclusive = small, poorly fitted or top-dose-only effect, or effect the other way; inactive = no such curve, though single readings can be large or run the other way. So high a share suggests a set chosen from earlier hits. The list shows a part of the results.
assay: Confirmation screen for delayed death inhibitors of the malarial parasite plastid, 96 hour incubation; also: nearly all actives have a fitted effect of over 60% in size; conditions: P. falciparum luciferase growth in erythrocytes; series mostly up to 28.7 µM
Method in brief: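 Erythrocytes infected with luciferase-expressing P. falciparum (2% hematocrit, 0.1% parasitemia final) in RPMI 1640 with 0.5% Albumax, exposed to compounds 96 h at 37 C, 5% CO2. Growth inhibition read as decreased luciferase luminescence.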
Potency is read from the fitted curve at half-maximal effect.

Row | Structure (SMILES) | Potency
1 | N#Cc1c(SCC(=O)Nc2ccc(C(F)(F)F)cc2)sc2c(O)cc(=O)[nH]c12 | 0.0891 µM (active)
2 | Cc1ccc(OCC(=O)NNc2c3ccccc3nc3ccccc23)cc1 | 6.31 µM (active)
3 | CC(C)[C@H](NC(=O)[C@@H]1Cc2c([nH]c3ccccc23)C2c3ccccc3C(=O)N21)C(=O)N1CCC[C@@H]1C(=O)O (some centres not stated) | 14.1 µM (active)
4 | O=C(NCc1cccnc1)/C(=C\c1ccc(-c2cccc(Cl)c2)o1)S(=O)(=O)c1ccccc1 | 7.94 µM (active)
5 | Cc1c(OCC(=O)NCC(O)c2ccccc2)ccc2c3c(c(=O)oc12)CCC3 (configuration not stated) | 10 µM (active)
6 | Cc1ccccc1C1=NC(C(F)(F)F)(C(F)(F)F)c2c(n(-c3ccc(F)cc3)c(=O)[nH]c2=O)N1 | 11.2 µM (active)
7 | CCOc1ccc(S(=O)(=O)Nc2cc(S(=O)(=O)N(CC)CC)ccc2N2CCCC2)cc1 | 0.501 µM (active)
8 | CSCCn1c(C(C)(C)C)cc(C(=O)O)c1C | inactive
9 | COc1cccc(F)c1C(C[N+](=O)[O-])c1c(N)n(C)c(=O)n(C)c1=O (configuration not stated) | 3.98 µM (active)
10 | CC[C@]1([C@H]2O[C@@H]([C@@H]3O[C@](O)(CO)[C@@H](C)C[C@H]3C)C[C@H]2C)CC[C@@H]([C@]2(C)CC[C@@]3(C[C@@H](O)[C@@H](C)[C@@H]([C@H](C)[C@H](OC)[C@H](C)C(=O)O)O3)O2)O1 | 0.112 µM (active)
11 | Cc1cc(C)cc(CC(Cc2nc3ccccc3[nH]2)c2nc3ccccc3[nH]2)c1 (configuration not stated) | 1.12 µM (active)
12 | O=C(N/N=C/c1ccc([N+](=O)[O-])cc1)c1cccc(N2CCCC2=O)c1 | 10 µM (active)
13 | CCOC(=O)Cn1c(S(=O)(=O)Cc2cccc(F)c2)nc(-c2ccccc2)c1-c1ccccc1 | 7.08 µM (active)
14 | COc1cc2c(cc1NC(=O)c1ccc(C(C)(C)C)cc1)CCCC2 | 12.6 µM (active)
15 | COc1ccc(Nc2nnc(-c3ccc(C)cc3)c3ccccc23)cc1C(=O)N1CCCCC1 | 0.251 µM (active)
16 | O=c1c(Cl)c(Cl)cnn1Cc1nnc(-c2ccc(Cl)cc2)o1 | 12.6 µM (active)
17 | COC(=O)[C@H](Cc1ccccc1)N(C)S(=O)(=O)c1cccc(S(=O)(=O)N(C)[C@@H](Cc2ccccc2)C(=O)OC)c1 | 14.1 µM (active)
18 | Cc1c(O)ccc(C(=O)CN2CCN(Cc3ccc4c(c3)OCO4)CC2)c1O | 5.01 µM (active)
19 | CCN(CC)S(=O)(=O)c1ccc(N2CCc3ccccc3C2)nc1 | 14.1 µM (active)

Row | Structure (SMILES) | Potency
20 | O=C(COc1ccccc1)N1c2ccccc2Sc2ccccc21 | 11.2 µM (active)
21 | COc1cc(/C=C/C(=O)Nc2cccnc2)cc(OC)c1OC | 11.2 µM (active)
22 | Cc1ccc(-c2csc(N/N=C/c3ccco3)n2)c(C)c1 | 14.1 µM (active)
23 | O=[N+]([O-])/C=C\c1ccc(N2CCCC2)c(F)c1 | inactive
24 | O=C(NC1CCC1)C1CCC(=O)N(Cc2ccccc2F)C1 (configuration not stated) | inactive
25 | COc1ccccc1NS(=O)(=O)c1ccc(NN=C2CCCC2)c([N+](=O)[O-])c1 | 11.2 µM (active)
26 | O=C(CN1C(=O)/C(=C/c2ccc(F)cc2)SC1=S)N1CCN(CCc2ccccn2)CC1 | 15.8 µM (active)
27 | NC(=O)CSc1nc2c(sc3ccccc32)c(=O)n1CCCN1CCOCC1 | 3.16 µM (active)
28 | COc1ccc(C2c3c(ncn(CCCN4CCOCC4)c3=N)Oc3ccc4ccccc4c32)cc1OC (configuration not stated) | 2.24 µM (active)
29 | N#Cc1cc(C(=O)c2cc(Cl)ccc2O)cn(-c2ccccc2)c1=O | 12.6 µM (active)
30 | COC(=O)COc1ccc2c(=O)c(-c3ccccc3OC)coc2c1 | inactive
31 | CCN(CC)S(=O)(=O)c1ccc(N2CCOCC2)c(NC(=O)C2CSC3(C)CCC(=O)N23)c1 (configuration not stated) | 5.62 µM (active)
32 | Cc1ccc(-c2nnc(SCC(=O)N/N=C/c3cccs3)n2-c2ccc(C)cc2)cc1 | 10 µM (active)
33 | Cc1cccc(C2Nc3ccccc3C(=O)N2c2ccccc2)n1 (configuration not stated) | inactive
34 | COc1ccc(CN2CCN(C(=O)CCC(=O)Nc3nnc(C4CCCCC4)s3)CC2)cc1F | 10 µM (active)
35 | O=C(c1ccc([N+](=O)[O-])cc1)n1nc(-c2ccccc2)nc1NCc1ccc(F)cc1 | 10 µM (active)
36 | CCOc1ccccc1NC(=O)NC1Cc2ccccc2C1 | 12.6 µM (active)
37 | CCCN1C(=O)c2ccccc2NC1c1ccc(OC)cc1O (configuration not stated) | 11.2 µM (active)
38 | Nc1nonc1-n1nnc(C(=O)N/N=C/c2ccc(Cl)cc2)c1-c1ccc2c(c1)OCO2 | 0.0316 µM (active)

Row | Structure (SMILES) | Potency
39 | COc1cccc(C(=O)NC2CC(C)(C)Cc3c2cnn3-c2cccc(F)c2)c1OC (configuration not stated) | 12.6 µM (active)
40 | CCOC(=O)Nc1ccc2c(CNC(C)c3ccccc3OC)cc(=O)oc2c1 (configuration not stated) | 12.6 µM (active)
41 | CN(CCCNC(=O)c1ccc(CS(=O)c2ccc(Br)cc2)o1)Cc1ccccc1 (configuration not stated) | 1.78 µM (active)
42 | N=C(N)c1ccc(/C=C/c2ccc(C(=N)N)cc2O)cc1 | 0.251 µM (active)
43 | Cc1ccc(C)c(N(CC(=O)Nc2cc(Cl)ccc2Oc2ccccc2)S(C)(=O)=O)c1 | 8.91 µM (active)
44 | CCCCCCCNC(=O)C1(CC2CC(c3ccc(Cl)cc3)=NO2)CCN(C(=O)Cc2ccc(F)cc2)CC1 (configuration not stated) | 7.94 µM (active)
45 | O=C(Nc1ccc2[nH]ncc2c1)c1ccc(F)cc1 | inactive
46 | COc1cc(-c2nnc(NC(=O)CCS(=O)(=O)c3ccccc3)o2)cc(OC)c1OC | 12.6 µM (active)
47 | O=C(CSc1nc2ccccc2n1-c1ccccc1)Nc1ncc(Cl)cc1Cl | 10 µM (active)
48 | CCC(=O)Nc1cccc(C(=O)/C=C/c2cc(Br)ccc2OC)c1 | 7.94 µM (active)
49 | O=C(/C=C/c1ccccc1O)c1ccco1 | inactive
50 | Cc1ccc(C)c(-n2nnnc2Sc2nnnn2-c2ccccc2)c1 | 10 µM (active)
51 | N#C/C(=C\c1coc2ccccc2c1=O)C(N)=S | 11.2 µM (active)
52 | S=c1[nH]nc(COc2ccccc2)n1/N=C/C(Cl)=C/c1ccccc1 | 12.6 µM (active)
53 | C/C(=N\NC(=O)c1cccc(S(=O)(=O)N2CCOCC2)c1)c1ccc(O)cc1 | 1 µM (active)
54 | O=C(O)CCNS(=O)(=O)c1cccc(Br)c1 | inactive
55 | COc1cc(C(=O)NCc2ccncc2)cc(Br)c1OCc1ccccc1 | 8.91 µM (active)
56 | Cc1cccc(NC(=S)/N=C(\N)Nc2nc(C)c3ccccc3n2)c1 | 12.6 µM (active)
57 | O=S(=O)(c1ccc(OCC(O)CN2CCN(c3ccc(F)cc3)CC2)cc1)N1CCOCC1 (configuration not stated) | 12.6 µM (active)

Reference: PubChem BioAssay AID504848 (National Center for Advancing Translational Sciences (NCATS), 2011)
